# Screening results: PubChem BioAssay, several laboratories
# BH1578 lux ind: inducers of Vibrio cholerae quorum light production without autoinducers, primary screen, BH1578 luxS cqsA deficient, single point; V. cholerae BH1578 lux reporter, luminescence, 6 h; activation, % at 18.7 µM; hit rate 0.16% among 350,000; AID 588436, 2011; in the data active = activation mostly above about 9.7%, no sharp cut-off; inconclusive = no clear call, values can overlap the other calls; inactive = mostly below about 3.7%
# BoNT A protease: BoNT/A light chain protease inhibitors, primary screen, biochemical, flow cytometry, MLPCN library. inhibition, % at 10 µM. Botulinum neurotoxin type A light chain protease (Clostridium botulinum A str. ATCC 3502). multiplex microsphere protease substrate cleavage. hit rate 0.17% among 360,000
# BoNT F protease: BoNT/F light chain protease inhibitors, primary screen, biochemical, flow cytometry, MLPCN library; Botulinum neurotoxin type F light chain protease (Clostridium botulinum); Multiplex microsphere protease cleavage assay; inhibition, % at 10 µM; hit rate 0.22% among 360,000; AID 588497, 2011; in the data active = inhibition above about 35%, passing the limit was not always enough; inconclusive = no clear call, values can overlap the other calls
# Anthrax LF prot: Bacillus anthracis LF protease inhibitors, primary screen, biochemical, multiplex microsphere, MLPCN library | Lethal factor (Bacillus anthracis), P15917 | multiplex microsphere protease cleavage assay | inhibition, % at 10 µM | hit rate 0.12% among 360,000 | AID 588501, 2011
# Bead autofluor: compound fluorescence in toxin protease inhibitor counterscreen | compound autofluorescence counterscreen, microsphere flow cytometry; active compounds read high | hit rate 3.1% among 360,000 | AID 624483 | fluorescence intensity (no concentration beside the values); in the data active = fluorescence intensity above about 16000; inconclusive = no clear call, values can overlap the other calls
# BJeLR viability: MLPCN primary cell-based screen for lethality selective to Ras in HRASV12 cells; BJeLR (HRASV12) viability, CellTiter-Glo ATP luminescence, 48 h; inhibition, % (test concentration not listed); hit rate 0.17% among 300,000; AID 1554, 2009; in the data active = inhibition above about 50%; inconclusive = no clear call, values can overlap the other calls
# A number is an active result; 0 = inactive; ? = inconclusive; - = no result shown. Only some compounds are listed: those with a hit (about 3.7% of all), similar ones and a draw of the others. Cut-off read from the data, not from the text of the source, unless noted: active = inhibition above about 30%; inconclusive = no clear call, values can overlap the other calls; inactive = below that.
SMILES,BH1578 lux ind,BoNT A protease,BoNT F protease,Anthrax LF prot,Bead autofluor,BJeLR viability
CCOC(=O)N1CCN(C(=O)/C(=C/c2ccccc2OC)NC(=O)c2ccccc2)CC1,0,?,0,0,16214,0
COc1ccc(C(=O)NC(=S)N2CC(C)OC(C)C2)cc1 (stereo not drawn),0,0,0,0,0,0
COCCN(Cc1cn(C)nc1-c1ccc(Oc2ccccc2)cc1)C(C)C,0,0,?,0,0,0
Cc1cc2n(n1)C(c1ccc(N(C)C)cc1)Nc1ccccc1-2 (stereo not drawn),0,0,0,0,20611,0
Cc1coc2c1c(C)cc1oc(=O)c(Cc3ccccc3)c(C)c12,0,0,0,0,24793,0
CCCCN1C(=O)C(CC(=O)NCc2cccc3ccccc23)CC(C(=O)N2CCCCCC2)=C1C (stereo not drawn),-,0,0,0,0,-
OC1(c2ccc(Br)cc2)CCNCC1,0,0,0,0,0,0
CC(C)n1nnnc1C1c2ccccc2C(=O)N1CCOc1ccccc1 (stereo not drawn),-,0,0,0,0,-
C[C@@H](CO)NC(=O)c1[nH]cnc1C(=O)Nc1ccc(CNC(=O)OC(C)(C)C)cc1,0,0,0,0,0,-
COc1ccc([C@H]2CN(Cc3ccccc3)C(=O)[C@@H]2CC(=O)Nc2ccccc2)cc1,0,0,0,0,0,-
O=C(NCc1cccs1)C1CCCN1S(=O)(=O)c1ccccc1F (stereo not drawn),0,?,0,0,19819,0
CC1(C)OC2CC3C4CCC5=CC(=O)C=CC5(C)C4(F)C(O)CC3(C)C2(C(=O)CO)O1 (stereo not drawn),0,0,0,0,0,-
CC1=C(C(=O)Nc2ccc(Cl)cc2)C(c2cccs2)n2nnnc2N1 (stereo not drawn),0,?,0,0,23559,0
Cc1nnc(SCC(=O)NCc2ccccc2)[nH]c1=O,0,0,0,0,17403,0
O=C(NCc1ccc(F)cc1)c1cc(C2CCCCN2S(=O)(=O)Cc2ccccc2)on1 (stereo not drawn),0,0,0,0,0,-
CC1CCC(C(=O)c2c(O)c3ccccc3oc2=O)CC1 (stereo not drawn),0,0,0,0,20872,0
CCCSc1nc(-c2ccccc2)cc(C(F)(F)F)c1C#N,0,0,0,0,19871,0
CN=C(Nc1cc(C)nn1-c1ccccc1)c1ccccc1F,0,0,0,0,23781,0
CNc1ncnc2c1ncn2[C@H]1CN(Cc2cccnc2)C[C@@H](CO)O1,0,0,0,0,0,-
CCN1CCN(CCNC(=O)CCCCCn2c(=O)[nH]c3cc(C(=O)OC)ccc3c2=O)CC1,0,0,0,0,23054,0
CCOc1c(Br)cc(C(=O)Nc2cccc(S(=O)(=O)N3CCOCC3)c2)cc1OC,0,0,0,0,0,-
COc1cc(CN2C[C@@H](CO)O[C@@H](n3cnc4c(NC(C)C)ncnc43)C2)cc(OC)c1OC,0,0,0,0,0,-
O=C(Oc1ccc2ccccc2c1)c1cncc(Br)c1,0,0,0,0,0,0
COc1ccc(CCNC2=CC(=O)CCC2)cc1OC,-,0,0,0,0,-
O=C(c1[nH]c(C(F)(F)F)nc1-c1ccccc1)N1CCC2(CC1)C(=O)NCN2c1ccccc1,-,0,0,0,0,-
SMILES,BH1578 lux ind,BoNT A protease,BoNT F protease,Anthrax LF prot,Bead autofluor,BJeLR viability
COc1ccc(-c2nc3nc(C)c(Cc4ccccc4)c(=O)n3[nH]2)cc1,0,0,0,0,22311,0
O=C(NCc1cc2ccccc2[nH]1)C1CCC(=O)N(CC2CCCCC2)C1 (stereo not drawn),0,0,0,0,0,-
CCc1ccc(-c2c(C)sc(NC(C)=O)c2C(N)=O)cc1,0,0,0,0,22107,0
CCC(=O)Nc1c(C)c(CC)nc2ccccc12,0,0,0,0,16775,0
Cc1cccc(NS(=O)(=O)c2ccc(C)c(C(=O)NC3CCN(Cc4ccccc4)CC3)c2)c1,0,0,0,0,30942,-
O=C(COc1ccc2ccccc2c1)N1CCN(C(=O)c2ccco2)CC1,0,0,0,0,0,0
